{"source": "PubChem BioAssay AID588342", "about": "(National Center for Advancing Translational Sciences (NCATS), 2011)", "note": "The campaign covered roughly 360,000 compounds. About 25,000 (6.9%) were called active. A call without a number means that no potency is given here. Inconclusive results (about 9%) are left out. The sample holds actives, similar compounds and a random draw of the others, so the mix is not that of the screen. Calls follow the shape of the dose curve; as a rule, active = well fitted inhibition curve with a large enough effect; inconclusive = small, poorly fitted or top-dose-only effect; inactive = flat fitted curve, though single readings scatter. Potency is read from the fitted curve at half-maximal effect.", "data": [{"biological_target": "Luciferin 4-monooxygenase (Photinus pyralis) (UniProt P08659)", "sequence (P08659 whole entry, looked up)": "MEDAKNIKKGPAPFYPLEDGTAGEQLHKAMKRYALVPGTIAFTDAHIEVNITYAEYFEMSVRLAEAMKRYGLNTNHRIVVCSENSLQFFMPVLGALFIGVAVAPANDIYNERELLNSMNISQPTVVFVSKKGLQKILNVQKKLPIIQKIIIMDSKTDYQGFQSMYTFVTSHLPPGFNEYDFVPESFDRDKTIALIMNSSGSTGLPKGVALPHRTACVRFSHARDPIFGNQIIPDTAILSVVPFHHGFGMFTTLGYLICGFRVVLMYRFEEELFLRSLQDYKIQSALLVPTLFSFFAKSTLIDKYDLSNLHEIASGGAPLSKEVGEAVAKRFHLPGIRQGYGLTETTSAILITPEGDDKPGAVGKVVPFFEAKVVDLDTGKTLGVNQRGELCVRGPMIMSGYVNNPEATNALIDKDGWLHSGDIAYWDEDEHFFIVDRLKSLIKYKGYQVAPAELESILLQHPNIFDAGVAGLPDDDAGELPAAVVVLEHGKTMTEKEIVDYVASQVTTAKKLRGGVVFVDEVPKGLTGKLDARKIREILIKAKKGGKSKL", "experiment": "qHTS profiling assay for firefly luciferase inhibitor/activator using purifed enzyme and Km concentrations of substrates (counterscreen for miR-21 project); also: nearly all actives have a fitted effect of over 55% in size", "conditions": "purified FLuc, luminescence inhibition; series mostly up to 57.5 µM", "procedure,_shortened": "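Purified P. pyralis luciferase, 10 nM final, with Km-level 10 uM D-luciferin and 10 uM ATP in 50 mM Tris acetate pH 7.5, 10 mM Mg acetate, 0.01% Tween-20, 0.05% BSA; 6-point qHTS titration about 60 µM downward; luminescence read.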", "values": [{"smiles": "NC(CSC12CC3CC(CC(C3)C1)C2)C(=O)O", "note": "(stereo not given)", "Potency": "inactive"}, {"smiles": "Cc1ccc(C)c(NC(=O)C2CCCN(S(=O)(=O)c3cn(C)cn3)C2)c1", "note": "(stereo not given)", "Potency": "inactive"}, {"smiles": "Cc1nc2sc(C(=O)c3ccccc3)c(N)c2c2c1CCCC2", "Potency": "10.7 µM (active)"}, {"smiles": "Cc1cc(C)c2oc(C(=O)Nc3ccc(S(=O)(=O)N(C)c4ccccc4)cc3)cc(=O)c2c1", "Potency": "inactive"}, {"smiles": "O=C(CSc1nnnn1C1CCCC1)N1CCCCC1", "Potency": "19 µM (active)"}, {"smiles": "O=C(Nc1ccccc1)/C(=C\\c1ccco1)NC(=O)c1ccco1", "Potency": "inactive"}, {"smiles": "Cc1cc(/C=C2\\SC(=Nc3ccc(N4CCOCC4)cc3)N(C)C2=O)c(C)n1-c1cccnc1", "Potency": "inactive"}, {"smiles": "Cc1ccccc1-c1nc2scc(CCNC(=O)C(=O)Nc3ccc(F)cc3F)n2n1", "Potency": "inactive"}, {"smiles": "Cc1cc2nc(C)n(CCCNC(=O)Nc3ccccc3)c2cc1C", "Potency": "inactive"}, {"smiles": "CCOC(=O)N1CCC(NC(=O)CCc2ccccc2)CC1", "Potency": "inactive"}, {"smiles": "Cc1ccc(CNS(=O)(=O)CCNC(=O)c2ccccc2)cc1", "Potency": "inactive"}, {"smiles": "Cc1c(-c2nsc(NC(=O)c3cccc(Cl)c3)n2)nnn1-c1ccccc1C(F)(F)F", "Potency": "12 µM (active)"}, {"smiles": "COC(=O)/C(=C1\\Oc2ccc(C(C)(C)C)cc2S1)C(F)(F)F", "Potency": "3.79 µM (active)"}, {"smiles": "Cc1nc2nc(SCC(=O)NC3CCC(C)CC3)nn2c(C)c1Cc1ccccc1Cl", "note": "(stereo not given)", "Potency": "inactive"}, {"smiles": "CC(=O)N1CCCc2cc(S(=O)(=O)N3CCC(C(=O)NCc4ccc(F)cc4)CC3)ccc21", "Potency": "inactive"}, {"smiles": "COc1ccccc1NC(=O)c1sc2nc(C)c(C(=O)Nc3ccc(Cl)cc3)c(-c3ccc(Br)cc3)c2c1N", "Potency": "inactive"}, {"smiles": "CCOc1cccc2c1OC1(CCCCC1)N1N=C(c3cccnc3)CC21", "note": "(stereo not given)", "Potency": "19 µM (active)"}, {"smiles": "O=S(=O)(NC1CC1)c1ccc(Cl)cc1", "Potency": "inactive"}, {"smiles": "Cc1ccc(NC(=O)c2ccccn2)cc1S(=O)(=O)N1CCOCC1", "Potency": "inactive"}, {"smiles": "COc1ccc(-c2cc(C(F)(F)F)nc(SCC(=O)N(C)Cc3ccccc3)n2)cc1OC", "Potency": "inactive"}, {"smiles": "O=C(NCCC1=CCCCC1)c1ccc2c(c1)N(Cc1ccccc1F)C(=O)c1ccccc1S2(=O)=O", "Potency": "inactive"}, {"smiles": "COC(=O)c1ccc(C)c(NC(=O)C2CC(=O)N(C3CCCC(C)C3C)C2)c1", "note": "(stereo not given)", "Potency": "inactive"}, {"smiles": "COc1ccccc1CNC(=O)C(=O)NCC(c1ccco1)S(=O)(=O)c1ccc(F)cc1", "note": "(stereo not given)", "Potency": "inactive"}, {"smiles": "O=C1CC(c2nnc(Cc3ccc(Cl)cc3)o2)CN1c1ccccc1", "note": "(stereo not given)", "Potency": "inactive"}, {"smiles": "CCC1CCCCN1C(=S)Nc1ccc(SC(F)F)cc1", "note": "(stereo not given)", "Potency": "12 µM (active)"}, {"smiles": "COc1ccc(-c2nc3scc(CCNS(=O)(=O)c4cc(F)ccc4OC)n3n2)cc1OC", "Potency": "inactive"}, {"smiles": "CC1CCC(NS(=O)(=O)c2ccc3c(c2)CC(=O)N3)CC1", "note": "(stereo not given)", "Potency": "inactive"}, {"smiles": "O=C(Nc1ccccc1)C1CCN(C(=O)c2ccc(Br)cc2)CC1", "Potency": "inactive"}, {"smiles": "COc1ccc(C(CC(=O)Nc2ccc(C)cc2)NC(=O)C(F)(F)F)cc1", "note": "(stereo not given)", "Potency": "inactive"}, {"smiles": "COc1ccc2sc(-c3ccc(N(C)C)cc3)c(C#CCO)c2c1", "Potency": "8.49 µM (active)"}, {"smiles": "CC1(C)O[C@@H]2[C@H](O1)[C@@H](COS(=O)(=O)O)O[C@H]2n1ccc(=O)[nH]c1=O", "Potency": "inactive"}, {"smiles": "COc1ccc(CC2c3cc(OC)c(OC)cc3CC[N+]2(C)CCC(=O)OCCCCCOC(=O)CC[N+]2(C)CCc3cc(OC)c(OC)cc3C2Cc2ccc(OC)c(OC)c2)cc1OC", "note": "(stereo not given)", "Potency": "inactive"}, {"smiles": "O=C(NCc1ccccc1)C(=O)NCC1OCCN1S(=O)(=O)c1ccc(Br)cc1", "note": "(stereo not given)", "Potency": "inactive"}, {"smiles": "O=[N+]([O-])c1ccc(N=Cc2c(O)ccc3ccccc23)cc1", "Potency": "inactive"}, {"smiles": "CCOC(=O)c1sc(NC(=O)CSc2n[nH]c(CC)n2)nc1C", "Potency": "inactive"}, {"smiles": "O=C(N/N=C\\c1cc2c(cc1Cl)OCO2)c1ccc(Br)s1", "Potency": "inactive"}, {"smiles": "CCC(=O)N1CCc2cc(Br)cc(S(=O)(=O)CCC(=O)NCCc3ccc(OC)c(OC)c3)c21", "Potency": "inactive"}, {"smiles": "CCOC(=O)Cc1csc(NC(=O)CSc2nc(C)cc(=O)[nH]2)n1", "Potency": "inactive"}, {"smiles": "Cc1nc2ccc(S(=O)(=O)N(CC(=O)Nc3ccc(F)cc3)Cc3ccccc3)cc2s1", "Potency": "inactive"}, {"smiles": "CCOC(=O)CN1C(=O)N[C@@H](c2ccc(Br)cc2)C(C(C)=O)=C1C", "Potency": "inactive"}, {"smiles": "Cc1ccc(C(=O)NCC(=O)OCC(=O)Nc2cccc(S(=O)(=O)N3CCCC3)c2)cc1C", "Potency": "9.53 µM (active)"}, {"smiles": "CCOC(=O)c1cccc(NC(=O)C(Cc2ccccc2)NS(=O)(=O)c2cccc3nsnc23)c1", "note": "(stereo not given)", "Potency": "inactive"}, {"smiles": "CC[C@H](C)C(=O)N[C@H]1CCCN1C(=O)/C=C/c1ccccc1", "Potency": "inactive"}, {"smiles": "CC1CC(C)CN(C(=O)COC(=O)c2ccc3ncsc3c2)C1", "note": "(stereo not given)", "Potency": "inactive"}, {"smiles": "CCOc1cc(CN2CCN(C(=O)CC(C)C)CC2)ccc1OC", "Potency": "inactive"}, {"smiles": "CC(=O)Nc1ccc2nc(SCCOc3cc(C)cc(C)c3)sc2c1", "Potency": "inactive"}, {"smiles": "O=C(C1Cc2ccccc2CN1C(=O)c1ccco1)N1CCN(c2ccccc2)CC1", "note": "(stereo not given)", "Potency": "inactive"}, {"smiles": "COc1cccc(/C=C2\\SC(=N)N(c3ccc(F)cc3)C2=O)c1", "Potency": "inactive"}, {"smiles": "Cc1ccccc1CNC(=O)c1ccc(NC(=O)N2CCCCc3ccccc32)cc1", "Potency": "inactive"}, {"smiles": "Nc1ccc(-c2nnc(-c3ccc(-c4ccccc4)cc3)o2)cc1", "Potency": "2.69 µM (active)"}, {"smiles": "Cc1cc(Nc2cccc(C(F)(F)F)c2)nc2ccc(NC(=O)c3ccc(=O)[nH]c3)cc12", "Potency": "inactive"}, {"smiles": "O=C(CN1CCCCCC1)Nc1ccc(Cl)cc1F", "Potency": "inactive"}, {"smiles": "O=[N+]([O-])c1ccc(S(=O)(=O)Nc2cccc(-c3ccc(N4CCCC4)nn3)c2)cc1", "Potency": "12 µM (active)"}, {"smiles": "COc1ccc(CNC(=O)Cn2nnc(-c3ccccc3F)n2)cc1", "Potency": "inactive"}, {"smiles": "CSc1ncc(C(=O)NCc2ccccc2Cl)c(C(F)(F)F)n1", "Potency": "inactive"}, {"smiles": "Cc1ccnc(N2CCCC(C(=O)Nc3cc(F)ccc3C)C2)n1", "note": "(stereo not given)", "Potency": "inactive"}, {"smiles": "COCCn1c(CCC(=O)Nc2cc(C)ccc2C)nc2cccnc21", "Potency": "inactive"}, {"smiles": "CSc1ccc(Cl)c(C(=O)OCC(=O)N2CCNC2=O)c1", "Potency": "inactive"}, {"smiles": "CCCn1nnc2sc3c(c2c1=O)CCC(C)C3", "note": "(stereo not given)", "Potency": "15.1 µM (active)"}, {"smiles": "Cc1ccc(C)c(N2CCN(Cc3nnc(-c4ccccc4)o3)CC2)c1", "Potency": "inactive"}, {"smiles": "O=C(NC(=O)c1ccccc1)Nc1ccccc1O", "Potency": "1.9 µM (active)"}, {"smiles": "COc1ccc2[nH]cc(CCN3C(=O)c4ccc(C(=O)O)cc4C3=O)c2c1", "Potency": "21.3 µM (active)"}, {"smiles": "Cc1ccc(C2=Nc3c(ccc4ccccc34)C(c3ccncc3)=NN2)cc1", "Potency": "inactive"}, {"smiles": "O=C(Nc1ccccc1N1CCN(c2ccccc2)CC1)c1cccc(F)c1", "Potency": "inactive"}, {"smiles": "COc1ccc(-c2csc(-c3c(N)c(C(=O)c4ccc(OC)c(OC)c4)n4ccccc34)n2)cc1", "Potency": "inactive"}, {"smiles": "Cc1ccc2nc(-c3ccccn3)cc(C(=O)Nc3ccc4c(c3)OCO4)c2c1", "Potency": "inactive"}, {"smiles": "CCN(CC)CCNC(=O)c1ccc(NC(=O)c2cc(-c3ccncc3)nc3ccccc23)cc1", "Potency": "inactive"}, {"smiles": "Clc1ccccc1CSc1nncn2c1cc1occc12", "Potency": "inactive"}, {"smiles": "Oc1cccc2ccc(/C=C/c3ccc(Br)s3)nc12", "Potency": "6.75 µM (active)"}, {"smiles": "O=c1c(NCc2cccs2)nccn1-c1ccccc1", "Potency": "inactive"}, {"smiles": "Cc1ccccc1C(=O)N1CCN(c2ccc(NC(=O)c3cccs3)cc2)CC1", "Potency": "inactive"}, {"smiles": "COCCNC(=O)C1CCN(S(=O)(=O)c2ccc3c(c2)OCCO3)CC1", "Potency": "inactive"}, {"smiles": "Cc1ccc(Cl)cc1N(C)C(=O)Cn1nc(Cc2cccnc2)c2ccccc2c1=O", "Potency": "inactive"}, {"smiles": "CNC(=O)c1sc(NCc2ccccc2OC)nc1C", "Potency": "inactive"}, {"smiles": "COc1ccc(NC(=O)Cn2c(=O)n(Cc3ccc(C(=O)NCc4ccccc4Cl)cc3)c(=O)c3ccccc32)cc1", "Potency": "inactive"}, {"smiles": "COc1cccc(CC(=O)Nc2ccc(-c3csc(C)n3)cc2)c1", "Potency": "16.9 µM (active)"}, {"smiles": "Cc1cc(Cl)c2oc(C(=O)N(C)C(C)c3ccccn3)c(C)c2c1", "note": "(stereo not given)", "Potency": "19 µM (active)"}, {"smiles": "O=C(NNC(=O)c1ccco1)Nc1ccccc1", "Potency": "inactive"}, {"smiles": "CCC(=O)OCCNc1nc(-c2ccccc2)nc2ccccc12", "Potency": "inactive"}, {"smiles": "FC(F)(F)c1cnc(Oc2ccccc2-c2nnc(-c3ccc(Cl)cc3)o2)c(Cl)c1", "Potency": "inactive"}, {"smiles": "CCCN=C1NC(=O)C(CC(=O)NCCc2ccc(OC)c(OC)c2)S1", "note": "(stereo not given)", "Potency": "inactive"}, {"smiles": "COc1ccccc1N1CCN(/N=C/c2ccc(O)cc2O)CC1", "Potency": "7.57 µM (active)"}, {"smiles": "Cc1ccc(-c2cc(N)on2)cc1", "Potency": "16.9 µM (active)"}, {"smiles": "O=C(Nc1ccccc1)c1ccco1", "Potency": "inactive"}, {"smiles": "Cc1cc(NC(=O)[C@H](C)NC(=O)c2ccco2)ccc1Br", "Potency": "inactive"}, {"smiles": "COc1ccc(N2CCN(C(=O)c3ccccc3NC(=O)C3=C(C)OCCS3)CC2)cc1", "Potency": "inactive"}, {"smiles": "CCCSc1nsc(N)n1", "Potency": "inactive"}, {"smiles": "Cc1ccc(-c2nc3cccc(C)n3c2Nc2ccc3c(c2)OCCO3)cc1", "Potency": "inactive"}, {"smiles": "CC(C)OCCCNC(=O)CNC(=O)c1cccs1", "Potency": "inactive"}, {"smiles": "COc1ccc(Cn2ccnc2SCC(=O)NCc2ccco2)cc1", "Potency": "inactive"}, {"smiles": "COc1ccccc1C(=O)NC(CCSC)C(=O)N1CCN(C/C=C/c2ccccc2)CC1", "note": "(stereo not given)", "Potency": "inactive"}, {"smiles": "COc1ccc(/C=N/NC(=O)Nc2ccc3nsnc3c2)c(OC)c1", "Potency": "inactive"}, {"smiles": "CCOC(=O)c1sc(/N=C/Nc2nc(C)c(C(=O)OCC)s2)nc1C", "Potency": "inactive"}, {"smiles": "CCn1c(C(=O)Nc2cc(Cl)ccc2C)cc2sc(Cl)cc21", "Potency": "inactive"}, {"smiles": "CCCc1ccc(C(=O)COC(=O)CN2C(=O)NC3(CCCCC3C)C2=O)cc1", "note": "(stereo not given)", "Potency": "26.9 µM (active)"}, {"smiles": "Cc1ccccc1N1CC(c2nc3ccccc3[nH]2)CC1=O", "note": "(stereo not given)", "Potency": "inactive"}, {"smiles": "Cn1nnnc1SCC(=O)N1CCN(Cc2ccccc2)CC1", "Potency": "inactive"}, {"smiles": "CCCCn1c(N)c(N(CC)C(=O)c2ccc(N(C)S(=O)(=O)c3ccc(C)cc3)cc2)c(=O)[nH]c1=O", "Potency": "inactive"}, {"smiles": "O=C(Oc1ccc(-c2nnco2)cc1)c1ccc(F)c(S(=O)(=O)N2CCOCC2)c1", "Potency": "inactive"}, {"smiles": "Cc1cccc(-n2ncc3c(N4CCc5ccccc54)ncnc32)c1", "Potency": "0.536 µM (active)"}]}]}
